The values below come from PubChem BioAssay (NCATS).

Where “and” joins values, the source holds several entries; their conditions need not be identical. Equal entries are not always repeated. Results filed as inconclusive are left out. Calls of active or inactive are those of the source. Unless noted, calls come from the whole dose curve.

Test [1] deals with Androgen receptor (Homo sapiens) (UniProt P10275). Kind of test: qHTS assay for small molecule agonists of androgen receptor signaling (AID 588515; active = well fitted curve in the direction sought with a large enough effect in the signal ratio, with a control signal flat; the % refers to the signal ratio; note: % is set by controls: 0 for no effect and ±100 for the full control effect). Particulars: AR-UAS-bla HEK293, beta-lactamase ratio, agonist 16 h; stronger effect = higher value. The procedure, abridged: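 EC50 and efficacy came from Hill fits of titrations (up to 92 uM) normalized to 30 nM R1881 as 100% and DMSO as 0%. Compound exposure was 16 h at 37 C on AR-UAS-bla HEK293 cells, with a 405/460/530 nm CCF4 fluorescence read.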

For test [2] the target is unchanged. Kind of test: qHTS assay for small molecule antagonists of androgen receptor signaling (AID 588516; active = well fitted curve in the direction sought with a large enough effect in the signal ratio, with a control signal flat, not every such curve was filed as active; the % refers to the signal ratio; note: % is set by controls: 0 for no effect and ±100 for the full control effect). The procedure, abridged: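 Antagonist mode: inhibition of R1881-stimulated (10 nM final) bla reporter in GeneBLAzer AR HEK 293 cells, 16 h at 37C, compounds titrated. IC50 and efficacy from Hill-equation fits of 405/460–530 nm FRET ratios.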
Test [3] has as its target Peroxisome proliferator-activated receptor gamma (Homo sapiens) (UniProt P37231). Kind of test: qHTS assay for small molecule antagonists of peroxisome proliferator-activated receptor gamma signaling (AID 588537; active = well fitted inhibition curve with a large enough effect in the signal ratio, with a control signal flat, not every such curve was filed as active; the % refers to the signal ratio;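 note: reporter cells co-stimulated with 50 nM rosiglitazone agonist during compound treatment; % of control where 0% means no effect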). In short, it runs like this:
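Step one: plate 3000 HEK293 UAS-bla cells per well in medium with 1% stripped serum and hold 6-6.5 h at 37 C. Step two: add compound and 50 nM agonist for 16 h. Step three: CCF4 loading, fluorescence read.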

Test [4] is described as follows: qHTS assay for small molecule agonists of retinoid X receptor alpha signaling (AID 588544). Particulars: HEK293T RXRa-UAS-bla, beta-lactamase reporter, 18 h; 530 nm emission.
The target in test [5] is Glucocorticoid receptor (Homo sapiens) (UniProt P04150). As to the kind of experiment: qHTS assay for small molecule agonists of glucocorticoid receptor signaling (AID 588532; active = well fitted curve in the direction sought with a large enough effect in the signal ratio, with a control signal flat; the % refers to the signal ratio;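 note: 100% = dexamethasone at 0.1 µM and 0% = DMSO only wells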). To be noted: HeLa MMTV-bla, beta-lactamase ratio, agonist, 18 h; activation: stronger effect = higher value, percent of dexamethasone control, DMSO zero. The procedure, abridged: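 Cells were plated and rested 3-5 h at 37 C, compounds were added in titration and incubated 18 h, then CCF4 substrate was loaded for 2 h at RT before reading blue/green fluorescence. EC50 came from Hill-equation fitting.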

Test [6] has as its target Peroxisome proliferator-activated receptor gamma (Homo sapiens) (UniProt P37231). Kind of test: qHTS assay for small molecule agonists of peroxisome proliferator-activated receptor gamma signaling (AID 588536; active = well fitted curve in the direction sought with a large enough effect in the signal ratio, with a control signal flat, not every such curve was filed as active; the % refers to the signal ratio;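 note: 0% = DMSO basal wells and 100% = rosiglitazone at 2 µM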). In short, it runs like this:
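GeneBLAzer PPAR-gamma-UAS-bla HEK293 cells in 1% charcoal/dextran-treated FBS medium were treated 16 h at 37 C with compounds. Beta-lactamase activity was read by CCF4 ratio (460/530 nm). Response was normalized to 2 uM rosiglitazone (100%) and DMSO, then Hill-fitted for EC50 and efficacy.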

For test [7], the target named is Vitamin D3 receptor (Homo sapiens) (UniProt P11473). As to the kind of experiment: qHTS assay for small molecule agonists of vitamin D receptor signaling (AID 588543).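 Note: 0% = DMSO basal and 100% = reference agonist control.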 In short, it runs like this: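 Agonist-mode beta-lactamase reporter: HEK293T VDR-UAS-bla cells in charcoal-stripped 2% FBS, compound series 16 h 37 C, CCF4 2 h RT. EC50 from Hill fit, scaled against DMSO and 50 nM calcitriol control.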

Test [8] is described as follows: qHTS assay for small molecule activators of the human pregnane X receptor (PXR) signaling pathway (AID 720659; call rule not given here; note: 0% is about no effect).
Test [9] can be described thus: qHTS assay for small molecule agonists of the antioxidant response element (ARE) signaling pathway (AID 651741; active = well fitted activation curve with a large enough effect in the signal ratio; the % refers to the signal ratio; note: potency is the fitted concentration of half-maximal effect; for activation: % of control where 0% means no effect). In short, it runs like this: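 HepG2 ARE-bla cells plated at 2,000 cells/well and incubated 5 h at 37 C/5% CO2 received 23 nL compound in DMSO. After 16 h at 37 C, LiveBLAzer B/G FRET substrate was applied for 2 h at room temperature and fluorescence read.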

Test [10] deals with Bile acid receptor (Homo sapiens) (UniProt Q96RI1). Kind of test: qHTS assay for small molecule antagonists of farnesoid X receptor signaling (AID 588526). Note: % is set by controls: 0 for no effect and ±100 for the full control effect. In short, it runs like this: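 Antagonist mode: titrated compounds tested against chenodeoxycholic acid stimulation (normalized to 50 uM CDCA and DMSO) in GeneBLAzer HEK293T cells for 16 h. Beta-lactamase read by CCF4 fluorescence; IC50 from Hill fits.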

The target is the same in test [11]. Kind of test: qHTS assay for small molecule agonists of farnesoid X receptor signaling (AID 588527).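 Note: series mostly up to about 77 µM; 0% = vehicle basal and 100% = reference agonist.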 To be noted: HEK293T FXR-UAS-bla, beta-lactamase ratio, 16 h; activation: stronger effect = higher value. The procedure, abridged:
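FXR-UAS-bla HEK293T cells (10% dialyzed FBS) preincubated 5-7 h at 37 C, then compounds at up to 92 uM for 16 h at 37 C. CCF4 beta-lactamase read-out after 2 h RT. Normalized to chenodeoxycholic acid (100 uM) and DMSO; Hill fit gave EC50 and efficacy.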

Peroxisome proliferator-activated receptor gamma (Homo sapiens), sequence (P37231 whole entry, looked up): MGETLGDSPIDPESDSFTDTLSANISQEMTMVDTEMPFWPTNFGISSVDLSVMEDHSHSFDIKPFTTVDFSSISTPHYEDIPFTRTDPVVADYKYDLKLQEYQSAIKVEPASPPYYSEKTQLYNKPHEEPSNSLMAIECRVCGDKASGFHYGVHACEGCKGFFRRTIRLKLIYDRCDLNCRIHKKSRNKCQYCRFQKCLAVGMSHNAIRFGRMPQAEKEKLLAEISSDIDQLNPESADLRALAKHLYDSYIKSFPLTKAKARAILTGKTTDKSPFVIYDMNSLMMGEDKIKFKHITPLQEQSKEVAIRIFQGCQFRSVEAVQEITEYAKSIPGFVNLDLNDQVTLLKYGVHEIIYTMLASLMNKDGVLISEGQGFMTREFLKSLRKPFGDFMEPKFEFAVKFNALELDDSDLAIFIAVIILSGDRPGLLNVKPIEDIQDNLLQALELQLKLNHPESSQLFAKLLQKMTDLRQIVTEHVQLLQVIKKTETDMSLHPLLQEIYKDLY
Vitamin D3 receptor (Homo sapiens), sequence (P11473 whole entry, looked up): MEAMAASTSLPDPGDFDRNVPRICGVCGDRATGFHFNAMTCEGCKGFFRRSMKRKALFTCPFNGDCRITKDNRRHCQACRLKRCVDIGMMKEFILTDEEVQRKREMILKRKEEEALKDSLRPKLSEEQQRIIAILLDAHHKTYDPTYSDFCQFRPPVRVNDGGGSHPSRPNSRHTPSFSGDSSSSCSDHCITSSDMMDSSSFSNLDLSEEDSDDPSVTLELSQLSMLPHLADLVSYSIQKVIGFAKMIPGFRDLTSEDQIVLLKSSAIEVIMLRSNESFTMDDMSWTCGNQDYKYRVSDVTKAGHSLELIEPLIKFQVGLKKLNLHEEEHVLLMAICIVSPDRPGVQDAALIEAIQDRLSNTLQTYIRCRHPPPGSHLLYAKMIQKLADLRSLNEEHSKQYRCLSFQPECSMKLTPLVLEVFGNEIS
Bile acid receptor (Homo sapiens), sequence (Q96RI1 whole entry, looked up): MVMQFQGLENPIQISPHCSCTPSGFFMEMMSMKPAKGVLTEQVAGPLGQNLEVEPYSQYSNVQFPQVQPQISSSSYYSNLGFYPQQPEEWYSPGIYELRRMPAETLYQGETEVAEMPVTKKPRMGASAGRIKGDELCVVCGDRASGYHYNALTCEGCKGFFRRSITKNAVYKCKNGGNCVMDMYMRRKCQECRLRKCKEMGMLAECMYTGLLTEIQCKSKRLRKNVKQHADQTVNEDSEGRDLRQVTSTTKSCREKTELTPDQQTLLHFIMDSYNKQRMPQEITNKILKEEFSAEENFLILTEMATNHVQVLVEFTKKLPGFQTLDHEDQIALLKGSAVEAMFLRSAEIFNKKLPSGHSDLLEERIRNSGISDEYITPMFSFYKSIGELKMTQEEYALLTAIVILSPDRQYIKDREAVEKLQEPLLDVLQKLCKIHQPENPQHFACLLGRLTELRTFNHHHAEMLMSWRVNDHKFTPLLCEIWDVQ
Glucocorticoid receptor (Homo sapiens), sequence (P04150 whole entry, looked up): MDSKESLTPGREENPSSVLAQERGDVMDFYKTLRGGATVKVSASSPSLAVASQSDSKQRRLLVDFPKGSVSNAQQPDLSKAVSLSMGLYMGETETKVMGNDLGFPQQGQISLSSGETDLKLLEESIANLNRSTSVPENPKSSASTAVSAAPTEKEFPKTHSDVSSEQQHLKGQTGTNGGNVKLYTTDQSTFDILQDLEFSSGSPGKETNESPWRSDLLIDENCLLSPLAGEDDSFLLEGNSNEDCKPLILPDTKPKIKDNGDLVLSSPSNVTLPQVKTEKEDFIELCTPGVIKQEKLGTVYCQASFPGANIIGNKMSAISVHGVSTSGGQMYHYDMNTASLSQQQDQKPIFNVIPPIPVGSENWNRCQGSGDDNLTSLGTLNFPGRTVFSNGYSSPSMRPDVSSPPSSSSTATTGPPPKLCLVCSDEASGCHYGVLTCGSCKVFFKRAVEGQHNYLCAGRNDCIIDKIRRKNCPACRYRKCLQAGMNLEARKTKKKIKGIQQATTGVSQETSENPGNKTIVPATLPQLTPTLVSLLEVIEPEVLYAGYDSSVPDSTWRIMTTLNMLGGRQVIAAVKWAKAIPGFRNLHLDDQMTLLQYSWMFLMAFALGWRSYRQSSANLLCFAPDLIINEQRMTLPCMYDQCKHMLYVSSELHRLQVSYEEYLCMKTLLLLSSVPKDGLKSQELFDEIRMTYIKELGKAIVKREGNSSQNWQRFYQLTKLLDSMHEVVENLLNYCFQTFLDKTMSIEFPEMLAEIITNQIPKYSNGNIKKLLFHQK
Androgen receptor (Homo sapiens), sequence (P10275 whole entry, looked up): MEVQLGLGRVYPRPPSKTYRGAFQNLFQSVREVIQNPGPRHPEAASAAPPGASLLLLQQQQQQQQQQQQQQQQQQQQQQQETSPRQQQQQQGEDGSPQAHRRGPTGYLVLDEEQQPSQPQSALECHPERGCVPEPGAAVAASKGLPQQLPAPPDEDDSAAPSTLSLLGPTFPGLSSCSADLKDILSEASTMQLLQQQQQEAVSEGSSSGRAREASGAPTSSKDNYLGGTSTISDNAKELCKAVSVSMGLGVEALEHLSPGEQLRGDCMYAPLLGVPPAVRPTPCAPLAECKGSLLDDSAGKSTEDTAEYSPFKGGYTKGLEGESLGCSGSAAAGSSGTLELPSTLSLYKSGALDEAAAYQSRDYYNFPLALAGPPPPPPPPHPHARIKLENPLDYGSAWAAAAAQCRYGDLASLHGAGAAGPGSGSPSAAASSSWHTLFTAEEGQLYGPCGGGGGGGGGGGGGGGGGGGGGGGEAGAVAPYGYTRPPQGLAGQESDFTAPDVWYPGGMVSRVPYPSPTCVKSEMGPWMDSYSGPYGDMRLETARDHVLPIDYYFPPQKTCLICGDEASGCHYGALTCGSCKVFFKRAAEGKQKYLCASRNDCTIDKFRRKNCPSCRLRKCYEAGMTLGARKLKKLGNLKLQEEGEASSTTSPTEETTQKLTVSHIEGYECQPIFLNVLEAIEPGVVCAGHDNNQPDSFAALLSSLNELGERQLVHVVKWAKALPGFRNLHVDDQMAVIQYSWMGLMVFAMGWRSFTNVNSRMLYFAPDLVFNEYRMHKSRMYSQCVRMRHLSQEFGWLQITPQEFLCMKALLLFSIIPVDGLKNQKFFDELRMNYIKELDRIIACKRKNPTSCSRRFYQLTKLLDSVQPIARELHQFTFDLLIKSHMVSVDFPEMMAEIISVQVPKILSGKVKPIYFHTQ

For the molecule `CCNc1nc(NC(C)C)nc(SC)n1`, the activation in test [1] is -1.4% (inactive). The Potency result in test [2] and in test [3] was “inactive” each time. Besides, in test [4], the max response was -4.47%.

For `CCCCOC(=O)[C@@H](C)Oc1ccc(Oc2ccc(C#N)cc2F)cc1`, the activation in test [5] was -11.2% (inactive). Also, the Potency entry in [6] and in [3] was “inactive” each time. Further, the molecule was called inactive in test [7] and in [8]. In test [4], the max response is 10.2%.

Turning to `CNP(=O)(OC)Oc1ccc(C(C)(C)C)cc1Cl` (configuration not stated), the call in [7] was inactive. The max response in test [4] was determined as 10.3%. Moreover, the Potency in test [9] is 61.1 µM (active).

Regarding `N#CC(CCc1ccc(Cl)cc1)(Cn1cncn1)c1ccccc1` (configuration not stated), the activation in test [5] was -4.45% (inactive). In [7], the molecule was classed as inactive. Besides, in [9], the Potency was 68.6 µM (active).

Consider `N#CCNC(=O)c1cnccc1C(F)(F)F`, for which the activation was 4.4% (inactive) in test [1] and -0.0822% (inactive) in [11]. The Potency result in test [2], in test [10], in [6], in [3] and in test [9] was “inactive” each time. Also, the max response in test [4] is -4.19%. In [8], the result was inactive.

For `C=CCOC(=O)C(C)(C)OC(=O)c1cc(-n2c(=O)cc(C(F)(F)F)n(C)c2=O)ccc1Cl`, the Potency result in [6] and in [3] was “inactive” throughout. In addition, the call in test [7] was inactive. Further, the max response in test [4] was -7.31%.

In the case of `COc1ccc(/C(=C/C(=O)N2CCOCC2)c2ccc(Cl)cc2)cc1OC`, the activation in test [1] was -2.83% (inactive); in test [11], -0.563% (inactive). The Potency entry in test [2], in test [6], in test [3] and in test [9] was “inactive” throughout. In addition, the outcome in [7] was inactive. The max response in [4] turned out to be 28.2%.

For the molecule `CN/C(=N\[N+](=O)[O-])NCc1cnc(Cl)s1`, the Potency result in [6] and in test [3] was “inactive” each time. Besides, the call in [7] and in test [8] was inactive. Moreover, in [4], the max response is -16.2%.

Take `CCOP(=S)(OCC)SC(CCl)N1C(=O)c2ccccc2C1=O` (configuration not stated): the activation in [1] is -16.4% (inactive). Besides, in test [2], the Potency entry is “inactive”. For the same molecule, the molecule was classed as inactive in test [7]. For the same molecule, in test [9], the Potency was 27.3 µM (active).

With `CCCOc1nn(C(=O)NS(=O)(=O)c2ccccc2C(=O)OC)c(=O)n1C`, the activation is 9.43% (inactive) in [1] and -2.11% (inactive) in test [5]. Also, the Potency result in test [2] and in test [3] was “inactive” each time. Further, the outcome in [7] and in test [8] was inactive.

In the case of `O=C(O)C(F)(F)C(F)(F)C(F)(F)C(F)(F)C(F)(F)C(F)(F)C(F)(F)C(F)(F)C(F)(F)F`, in [5], the activation is -0.443% (inactive). Also, the Potency entry in test [6] and in [3] was “inactive” throughout. For the same molecule, the max response in test [4] was -12.9% and -38.7%. For the same molecule, the result in test [8] was inactive.

As for `CC1(C)[C@H](C=C(Cl)Cl)[C@H]1C(=O)O[C@H](C#N)c1ccc(F)c(Oc2ccccc2)c1`, the activation in [5] is -0.69% (inactive) and -0.284% (inactive). In addition, in test [3], the Potency entry is “inactive”. Moreover, the molecule was called inactive in test [7].

Regarding `ClC1=C(Cl)[C@@]2(Cl)[C@H]3C[C@@H](Cl)[C@H](Cl)[C@H]3[C@@]1(Cl)C2(Cl)Cl`, the figures for the activation in test [1], in test [11] and in test [5] were -0.104% (inactive), -1.23% (inactive) and -9.73% (inactive), respectively. Further, the Potency result in [2] was “inactive”. Also, the result in test [7] was inactive. Further, in [9], the Potency was 24.3 µM (active).

Take `CC1(C)[C@H](C(=O)O[C@H](C#N)c2cccc(Oc3ccccc3)c2)[C@@H]1C=C(Br)Br`: in test [1], the activation was -5.24% (inactive). Further, the Potency entry in test [2] is “inactive”.

For `COC(=O)N(C(=O)N1COC2(C(=O)OC)Cc3cc(Cl)ccc3C2=N1)c1ccc(OC(F)(F)F)cc1` (configuration not stated), the activation in test [5] was 17.1% (inactive). For the same molecule, the call in [7] was inactive.

As for `ClC1=C(Cl)C2(Cl)C3C4OC4C(Cl)C3C1(Cl)C2(Cl)Cl` (configuration not stated), the Potency result in test [6] and in [3] was “inactive” throughout. Besides, in test [4], the max response was 2.4%.

For the molecule `N#Cc1cc(I)c(O)c(I)c1`, the activation in test [1] is 6.03% (inactive). Also, the Potency result in test [2] is “inactive”. Moreover, the result in test [7] and in test [8] was inactive. In addition, in test [4], the max response came out at 19.3%. Further, the Potency in test [9] is 30.6 µM (active).

With `CON(C)C(=O)Nc1ccc(Cl)c(Cl)c1`, in test [5], the activation was -2.11% (inactive). For the same molecule, in test [6], the Potency entry was “inactive”. Also, in test [4], the max response is -3.25%.
